Compound activity from PubChem BioAssay.
An excerpt weighted towards active compounds, which were near 8% of everything screened.
ELG1 repair inh: blocks ELG1-dependent DNA repair in HEK293T cells; HEK293T ELG1-luciferase reporter, luminescence, 16 h; DNA damage induced by 5-fluorouridine; Potency, µM (titrated, usually from 46.1 µM), actives largely listed as inhibitors; hit rate 2.3% among 330,000; AID 504467; also: nearly all actives have a fitted effect of over 55% in size
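DMSO vehicle served as the neutral condition. Each well held 2,000 cells given 5-fluorouridine plus compound; after 16 hr at 37 °C/5% CO2, ONE-Glo was added and luciferase measured 30 min later.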
VP16 counter: counter-screen for ROR gamma inhibitors: Gal4-VP16 reporter; hit rate 3.5% among 310,000; Potency, µM (top dose mostly 53.6 µM), usual class: inhibitors; Drosophila S2 Gal4-VP16 UAS-luciferase, luminescence, 20 h;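 also: Gal4-VP16 expression switched on by copper sulfate through the metallothionein promoter; nearly all actives have a fitted effect of over 50% in size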
RORgamma inh: ROR gamma (mouse) transcription inhibition; P51450; AID 2551; Potency, µM (series often up to 53.6 µM), hits mostly inhibitors; Drosophila S2 Gal4-RORgamma UAS-luciferase reporter, 20 h; hit rate 5.4% among 310,000; also: nearly all actives have a fitted effect of over 60% in size
Target sequence (P51450 whole entry, looked up, the tested form may be a part): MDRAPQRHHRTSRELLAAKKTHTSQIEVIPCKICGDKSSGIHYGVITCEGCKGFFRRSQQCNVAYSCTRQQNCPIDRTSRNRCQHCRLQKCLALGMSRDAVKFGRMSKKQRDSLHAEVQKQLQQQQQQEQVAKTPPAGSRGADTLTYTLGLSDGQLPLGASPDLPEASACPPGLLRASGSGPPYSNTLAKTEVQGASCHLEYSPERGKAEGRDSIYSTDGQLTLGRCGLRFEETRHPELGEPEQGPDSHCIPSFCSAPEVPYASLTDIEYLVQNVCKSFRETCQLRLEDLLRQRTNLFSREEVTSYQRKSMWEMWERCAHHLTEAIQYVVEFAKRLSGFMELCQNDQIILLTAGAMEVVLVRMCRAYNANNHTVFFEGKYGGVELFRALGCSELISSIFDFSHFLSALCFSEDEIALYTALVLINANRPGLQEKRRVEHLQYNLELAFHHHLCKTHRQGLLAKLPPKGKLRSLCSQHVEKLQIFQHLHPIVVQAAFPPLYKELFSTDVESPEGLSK
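Schneider cells (Drosophila), stable Gal4 DBD–ROR gamma + UAS-luc; 1 hr cmpd preincubation; Cu2+ induction 700 uM final; 20 hr ambient; luminescence.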
Coupling enz: counter-screen for Giardia aldolase inhibitors: coupling enzyme system; coupling enzyme system counterscreen, AmpLite Red fluorescence; activity change, negative = inhibition, % at 58.2 µM, hits read low; hit rate 0.67% among 290,000; AID 2472; in the data active = activity change below about -30%
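Counterscreen lacking aldolase: glyceraldehyde-3-phosphate coupling-enzyme reagent preincubated 10 min at RT with compound (at 57.5 uM final), then substrate/coupling system with AmpLite Red added; fluorescence read at 525/598 nm after 20 min RT.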
TSHR antag: human thyrotropin receptor antagonism; TSHR-expressing cells, TSH-stimulated cAMP HTRF, 2 h; stronger effect = lower value; activity change, negative = inhibition, % at 11.5 µM; hit rate 0.2% among 330,000; AID 504810; P16473;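 active = activity change below a set negative limit, meaning inhibition stronger than a set level, cut at about -70% in these data; inconclusive = activity change between two set negative limits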
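Antagonism was scored as loss of TSH-driven cAMP in TSHR cells, stimulated with 4nM TSH (EC80) for 2 hours at 37 deg C and detected by homogeneous HTRF competition immunoassay.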
Of the large screens only hits and unclear results are named; the others gave an inactive call. Unless noted, calls follow the shape of the dose curve; as a rule, active = well fitted curve in the direction sought with a large enough effect; inconclusive = small, poorly fitted or top-dose-only effect, or another doubt; inactive = no such curve, though single readings can be large; an effect the other way counts as inactive or inconclusive.

O=[N+]([O-])c1ccc2c(c1)[nH]c(=S)n2-c1ccccc1	RORgamma inh 5.01µM
CCOc1cccc(-c2nnc3sc(C4CCCCC4)nn23)c1	ELG1 repair inh 21µM, VP16 counter inconclusive, RORgamma inh 20µM
COc1ccc(/C=N/NC(=O)CCSc2nc3ccccc3s2)cc1OC	ELG1 repair inh inconclusive
c1ccc(-c2nc(N3CCOCC3)cc(N3CCOCC3)n2)cc1	ELG1 repair inh 14.6µM
C=CCSc1cc(C)nc2c(-c3ccccc3)c(C)nn12	RORgamma inh inconclusive
COc1ccc(CCNc2cc(N3CCN(C(=O)c4ccc(C)cc4)CC3)ccc2[N+](=O)[O-])cc1OC	ELG1 repair inh 2.1µM, RORgamma inh inconclusive
COC(=O)c1ccc(OC)c(CN2CCCN(Cc3cc(C)ccc3C)S2(=O)=O)c1	ELG1 repair inh 15µM
Cc1ccc(-c2nc(CSCC(=O)NCCCN3CCOCC3)c(C)o2)cc1	none
O=C(c1ccccc1)C1CCN(C(=O)c2cccs2)CC1	none
Cc1ccc(Sc2ncnc(N)c2[N+](=O)[O-])cc1	ELG1 repair inh inconclusive
CC(=N/O)/C(C)=N\NC(=O)c1ccccn1	ELG1 repair inh inconclusive, VP16 counter 5µM, RORgamma inh 6.3µM
Clc1ccccc1N=C1NN=C(c2cccs2)CS1	ELG1 repair inh inconclusive, VP16 counter inconclusive, RORgamma inh 11µM
CNC(=S)N1N=C(c2ccc(C)cc2)CC1c1ccc(OC)cc1 (stereo not given)	RORgamma inh 11µM
O=C(c1ccccc1)c1cn[nH]c1-c1ccccc1O	none
NC(=O)c1ccc(-c2nnn(CC(=O)N(C3CCCC3)C3CCS(=O)(=O)C3)n2)cc1 (stereo not given)	none (no result: VP16 counter, RORgamma inh, Coupling enz)
CC1CCN(CC(=O)N(C)c2c(N)n(Cc3ccccc3)c(=O)[nH]c2=O)CC1	none (no result: VP16 counter, RORgamma inh, Coupling enz)
COc1ccc(N2CC(C(=O)Nc3c(C(N)=O)oc4ccccc34)CC2=O)cc1 (stereo not given)	none (no result: VP16 counter, RORgamma inh, Coupling enz)
CCCCN(C(=O)Cc1ccc2c(c1)OCCO2)c1c(N)n(CC(C)C)c(=O)[nH]c1=O	ELG1 repair inh inconclusive (no result: VP16 counter, RORgamma inh, Coupling enz)
COCc1cc(C)nc(SCc2ccc([N+](=O)[O-])cc2)c1C#N	none
CCOC(=O)C1CCCN(C(=S)Nc2cc(C)cc(C)c2)C1 (stereo not given)	VP16 counter inconclusive, RORgamma inh 11µM
Cc1c(C(=O)NC(c2ccccn2)C(F)(F)F)oc2c(F)cccc12 (stereo not given)	ELG1 repair inh inconclusive
Cc1coc2c1c(C)cc1oc(=O)c(CC(=O)NCCCN3CCCC3=O)c(C)c12	none
O=C1/C(=C/c2ccccn2)COc2ccccc21	ELG1 repair inh inconclusive
CCOc1ccc(N2CC(C(=O)NC3CCCC3)CC2=O)cc1 (stereo not given)	none
Cc1cccc(CS(=O)(=O)Cc2ccc(C(=O)NC(C)c3ccccc3)o2)c1 (stereo not given)	none
O=C(N/N=C/c1ccc2ncccc2c1)c1ccco1	ELG1 repair inh inconclusive, VP16 counter inconclusive, RORgamma inh 7.9µM
O=[N+]([O-])c1ccc(CSc2nnc(Cc3ccccc3)o2)cc1	none
COc1ccc(/C=N/NC(=O)c2ccoc2C)cc1COc1ccc(Cl)cc1	VP16 counter 13µM, RORgamma inh 7.1µM (no result: ELG1 repair inh, TSHR antag)
Cc1cc(C(=O)NC(=S)Nc2cccc(NC(=O)C(C)C)c2)ccc1[N+](=O)[O-]	ELG1 repair inh inconclusive, VP16 counter inconclusive, RORgamma inh 10µM
O=C(N/N=C\c1c(O)ccc2ccccc12)c1ccc(Cn2cccn2)o1	ELG1 repair inh inconclusive, VP16 counter 13µM, RORgamma inh 2.5µM
O=[N+]([O-])c1c(Nc2ccccn2)cc(Cl)c2nonc12	ELG1 repair inh inconclusive, VP16 counter 8.9µM, RORgamma inh 13µM, Coupling enz -57
COc1ccccc1-c1nnc(NC(=O)c2ccc(S(=O)(=O)N(C)C)cc2)o1	ELG1 repair inh inconclusive, VP16 counter 0.63µM, RORgamma inh 0.71µM
CCC(OCC(O)CN1CCN(CCN2C(=O)c3cccc4cccc(c34)C2=O)CC1)c1ccccc1 (stereo not given)	ELG1 repair inh 20.6µM, VP16 counter inconclusive, RORgamma inh inconclusive
CCOC(=O)c1cc(-c2ccc(Cl)cc2)nc2c1c(C)nn2CCC#N	ELG1 repair inh inconclusive
COCc1nnc(NC(=O)c2ccc(S(=O)(=O)N(C)c3ccccc3)cc2)o1	VP16 counter 2.5µM, RORgamma inh 1.6µM
CC[C@H]1C(c2cccc(Cl)c2)=NN(c2ccccc2)[C@@H]1CO	VP16 counter 31.6µM, RORgamma inh inconclusive (no result: ELG1 repair inh, TSHR antag)
CC(C)NC(=O)CC(=O)N/N=C/c1ccc(F)cc1	none
CCCCc1ccc(NC(=S)Nc2ccc(Nc3ccc(OC)cc3)cc2)cc1	ELG1 repair inh inconclusive, VP16 counter 1.6µM, RORgamma inh 1.1µM
CCOc1ccc2nc(NC(=O)CSC3=NCCS3)sc2c1	RORgamma inh 14µM
NC(=S)N/N=C1\CC(n2nnnc2-c2ccccc2Cl)C2COC1O2 (stereo not given)	VP16 counter inconclusive, RORgamma inh 11.2µM
CCCC[n+]1ccn(-c2nc3ccccc3nc2[N-]S(=O)(=O)c2ccc(Cl)cc2)c1	none
O=C(Nc1ccc(C(=O)NCCCN2CCN(c3ccc(F)cc3)CC2)cc1)C1=CSCCO1	none (no result: Coupling enz)
O=C1OCCC1Sc1nnc(-c2ccc(Cl)cc2Cl)o1 (stereo not given)	VP16 counter inconclusive, RORgamma inh 7.9µM
CC(C)(C)c1nnc(NC(=S)Nc2ccccc2)s1	ELG1 repair inh inconclusive, VP16 counter 0.89µM, RORgamma inh 0.28µM
C/C(CC1(O)C(=O)N(C)c2ccccc21)=N\O (stereo not given)	none
CCCN(CC(=O)Nc1ccccc1C)C(=O)COc1ccc2c(c1)CCC2	none (no result: Coupling enz)
COc1cccc(-c2cc(NCc3ccccc3)ncn2)c1	none (no result: ELG1 repair inh, TSHR antag)
CCN(c1ccccc1)S(=O)(=O)c1ccc(C(=O)Nc2cccc(C)n2)cc1	ELG1 repair inh inconclusive (no result: VP16 counter, RORgamma inh, Coupling enz)
CCOc1ccc(NC(=O)CN2CCCC2c2cccs2)cc1S(=O)(=O)N1CCCCC1 (stereo not given)	ELG1 repair inh 15µM (no result: VP16 counter, RORgamma inh, Coupling enz)
COc1ccc(C2NN=C(c3ccc(C)cc3)S2)cc1 (stereo not given)	ELG1 repair inh inconclusive, VP16 counter 7.08µM, RORgamma inh inconclusive
COc1ccc2c(CCNC(N)=S)c[nH]c2c1	none
CN(c1ccccc1)S(=O)(=O)c1ccc(NC(=S)NC(=O)c2ccccc2)cc1	ELG1 repair inh inconclusive, VP16 counter inconclusive, RORgamma inh 18µM
CC(=O)N1CCc2c(sc(NC(=O)C3CC3)c2-c2nc3ccccc3s2)C1	ELG1 repair inh inconclusive
Cc1cccc(NC(=S)N/N=C/c2ccc(Cl)c([N+](=O)[O-])c2)c1	VP16 counter 4µM, RORgamma inh 1.6µM
CC(C)(C)NC(=S)N/N=C\c1ccc(-c2ccc([N+](=O)[O-])cc2)o1	ELG1 repair inh 21µM, VP16 counter inconclusive, RORgamma inh inconclusive
O=C1CCC/C(=N/Nc2ccc(Cl)cc2)C1	VP16 counter inconclusive, Coupling enz -34
